Legend:
Assay in all cases: PBM binding z-score (relative to random genomic background probes); higher = stronger binding; sequences stand for … in GC…GCGATTGACAGCGTAGAATGAAGG
[1] = system: FXR:RXRa (NR concentration 270 nM, RXRa partner concentration 90 nM)
Summary of the method: (§1)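 Ligand-free nuclear receptor dimers were bound for 1 h to custom Agilent 4×180K protein-binding microarrays. Detection used antibodies against each partner (one per run). Binding z-scores rest on regression-normalized fluorescence, with random background probes as the reference.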

[2] = system: LXRa:RXRa (NR concentration 270 nM, RXRa partner concentration 90 nM)
Summary of the method: as §1

[3] = system: LXRa homodimer (NR concentration 270 nM)
Summary of the method: as §1

[4] = system: LXRb:RXRa (NR concentration 270 nM, RXRa partner concentration 90 nM)
Summary of the method: as §1

[5] = system: LXRb homodimer (NR concentration 270 nM)
Summary of the method: as §1

[6] = system: PPARa:RXRa (NR concentration 270 nM, RXRa partner concentration 90 nM)
Summary of the method: as §1

[7] = system: PPARg:RXRa (NR concentration 180 nM, RXRa partner concentration 90 nM)
Summary of the method: as §1

[8] = system: PPARg:RXRa 270nM:90nM, anti-RXR (NR concentration 270 nM, RXRa partner concentration 90 nM)
Summary of the method: as §1

[9] = system: PPARg:RXRa 30nM:10nM, anti-RXR (NR concentration 30 nM, RXRa partner concentration 10 nM)
Summary of the method: as §1

[10] = system: PPARg:RXRa 90nM:30nM, anti-RXR (NR concentration 90 nM, RXRa partner concentration 30 nM)
Summary of the method: as §1

| Sequence | PBM binding z-score [1] | PBM binding z-score [2] | PBM binding z-score [3] | PBM binding z-score [4] | PBM binding z-score [5] | PBM binding z-score [6] | PBM binding z-score [7] | PBM binding z-score [8] | PBM binding z-score [9] | PBM binding z-score [10] |
| --- | --- | --- | --- | --- | --- | --- | --- | --- | --- | --- |
| TACCCTAGGTCATGCGGGCCAGTATAGTGTCGGC | 4.4 | 6.5 | 8.1 | 3.42 | 2.52 | 3.62 | 3.01 | 2.92 | 0.448 | 1.71 |
| ATCGGAAGGTCGACGAGGTGAGTATACACCGTTT | 1.65 | 0.953 | -0.358 | 0.827 | -0.58 | 2.18 | 1.06 | 0.751 | -0.112 | 0.452 |
| CCTTACGGGTCACTCCAGGTTAGAGCATCGGAGT | 4.5 | 6.91 | 0.78 | 4.42 | 0.148 | 4.23 | 3.19 | 3.7 | 0.828 | 2.54 |
| TAGCCTAGGTCAGATCGGGACAGTATACGCTATA | 3.31 | 1.3 | -0.0323 | 1.07 | -0.146 | 1.82 | 0.86 | 0.922 | 0.0788 | 0.727 |
| GGAACGACGGCATTCGAGTTGATAGCATGGCGAT | -0.557 | -0.773 | -0.583 | -0.948 | -1.04 | -0.735 | 0.532 | -0.612 | -0.766 | -0.917 |
| TCATATAGGTAACGGTGAAAGTCGAACGATATGA | 0.511 | 0.386 | -0.274 | 0.302 | -0.326 | 1.52 | 1.63 | 2.54 | 3.34 | 2.78 |
| TCTTGTAGATCAAGCAGGTTACGAAAGCCTGAGT | 0.426 | 0.343 | -0.343 | 0.659 | -0.527 | 1.03 | 0.00625 | 1.34 | 2.5 | 1.88 |
| GCCGCTAGGTCAGGTTGGTCAGCTAACGGGTACG | 1.23 | 0.593 | -0.167 | 0.545 | -0.194 | 1.41 | 0.278 | 0.955 | -0.607 | 0.0187 |
| TCATATAGATAAACAGGTGAAAGTCCGTAAGTTA | 1.22 | 1.04 | 0.611 | 1.09 | 0.473 | 1.69 | 1.41 | 2.83 | 4.51 | 3.77 |
| GCTGCTAGGTCAGGTTGGTCAGCTACCGGGTACG | 1.12 | 0.526 | -0.544 | 0.265 | -0.337 | 1.4 | 0.0957 | 0.884 | -0.631 | 0.221 |
| TCTTGTAGATCAATATAGGTTAAGAAAGTGCGCT | 0.801 | 2.72 | 0.469 | 1.28 | 0.58 | 1.97 | 0.81 | 2.09 | 3.36 | 2.56 |
| ACTATTAGTTGAGACGAGGGCAACTGATAGGTTG | 0.629 | -0.0348 | 0.074 | -0.0916 | -0.0432 | 0.621 | 0.7 | 0.45 | 0.365 | 0.668 |
| CCGAGCAGGCCAGGGTCACTCAAGCATTTCGCTT | 2.23 | 1.75 | -0.467 | 2.16 | -1.08 | 2.97 | 0.393 | 1.19 | -0.201 | 0.482 |
| CGTCCAAGGTCAAAGGTAAGTGAAGAGATGACGG | 7.07 | 5.81 | 0.609 | 4.33 | 0.945 | 6.03 | 7.34 | 7 | 5.4 | 6.76 |
| CCTCGGAGGACAGAAGGTCAGAGCGGTCCGCTTT | 1.42 | 1.8 | 0.0694 | 0.843 | -0.863 | 1.78 | -0.185 | 0.642 | -0.618 | 0.0661 |
| CAAACTAGGTCACAGAGCTCAAAGTCCGTGCGTA | 4.29 | 3.18 | 0.278 | 2.01 | 0.231 | 5.45 | 8.88 | 7.47 | 5.2 | 7.26 |
| CTACCAAGGCGAACAAGGTCGTTGATTACTATTC | 0.285 | 0.164 | 0.0479 | 0.521 | -0.798 | 0.658 | 0.0767 | 0.292 | -0.118 | -0.247 |
| CTACCAAGGTGAACAAGGTCGTTGGTTACTATTC | 1.39 | 1.4 | 0.281 | 1.71 | -0.365 | 2.45 | 0.875 | 1.37 | -0.194 | 0.758 |
| AGTCAAAATTCATCTAGGTAACGTAAGATATGCT | -0.194 | -0.373 | -0.0496 | -0.0959 | -0.222 | 0.0588 | 1.19 | 0.183 | 0.359 | 0.0171 |
| TCTTGTAGATCAATAGAGGTAAAGAAAGTGCGCT | 0.355 | 0.562 | -0.497 | 0.281 | -0.231 | 0.706 | -0.0447 | 1.14 | 2.57 | 1.62 |
| CGTCCAAGGTCAGAGTGGTCAGTGAATGCCGAGT | 4.91 | 3.23 | 0.338 | 2.49 | -0.0536 | 3.83 | 1.79 | 2.5 | 0.0236 | 1.35 |
| CATACTGGGCCATCAGGTCATTGATATCAACGTT | 1.86 | 1.46 | 1.4 | 1.75 | 0.36 | 2.86 | 2.91 | 3.57 | 1.42 | 2.43 |

| Sequence | PBM binding z-score [1] | PBM binding z-score [2] | PBM binding z-score [3] | PBM binding z-score [4] | PBM binding z-score [5] | PBM binding z-score [6] | PBM binding z-score [7] | PBM binding z-score [8] | PBM binding z-score [9] | PBM binding z-score [10] |
| --- | --- | --- | --- | --- | --- | --- | --- | --- | --- | --- |
| TGAGACAGGTGAAGGTAACTCAGGTACGCAGTCG | -0.213 | 1.11 | -0.351 | 0.233 | -0.678 | 0.549 | 0.639 | 0.251 | 0.211 | -0.17 |
| TCTGCTAGGTCAGTTGGTCAGCAAACGAGCTGCC | 0.988 | 0.432 | -0.424 | 0.394 | 0.405 | 1.36 | 0.418 | 1.65 | 1.19 | 1.41 |
| TGTCAAAGATCAAAGGTAACGTAAGTATCCACAC | 1.19 | 1.08 | -0.325 | 1.32 | -0.103 | 2.73 | 4.17 | 4.22 | 2.19 | 3.68 |
| TTTATTAGTTGAAGGGCAACCGACGAGTCCGTTT | 0.831 | 0.834 | 0.746 | 0.739 | 0.614 | 0.899 | 0.644 | 1.71 | 1.09 | 1.95 |
| GCAACTGGGGCATCAGCAGGTTACCATAACTTAA | -0.117 | -0.265 | -0.205 | 1.08 | -0.444 | 1.83 | 2.26 | 1.76 | 0.0895 | 1.1 |
| ATATGTAGGTTAAGGGCCATTCAGGTTGGTTCGC | 0.756 | 0.989 | 0.305 | 0.911 | 0.0829 | 4.43 | 7.86 | 7.32 | 6.65 | 7.62 |
| ACTATTAGTTGGGACGAGGGCAACCGATAGGTTG | 0.251 | 0.126 | -0.235 | 0.0169 | 0.305 | 0.354 | 0.695 | 0.305 | 0.0129 | 0.225 |
| CCGACTGGGGCAGAAAGGTTCCCATACCATCCGG | -0.722 | -0.705 | -0.526 | -0.996 | -1.27 | -0.271 | 0.412 | 0.198 | -0.842 | -0.499 |
| ACTAGCCGGCCAAGTTTGGGTCACTCAAACAAAG | 0.307 | 0.194 | -0.183 | 0.789 | -0.664 | 1.32 | -0.0659 | -0.198 | -1.03 | -0.301 |
| GCATCTAGGTAATACAAGGTGAAAGTCCGATTGT | 1.09 | 1.15 | 0.539 | 0.383 | -0.273 | 1.5 | 0.956 | 0.984 | 0.0503 | 0.572 |
| GGAACGAGGGCAAAGTTGATTGCATCTGTCGACG | 1.25 | 0.976 | -0.336 | 0.888 | -0.546 | 3.9 | 6.23 | 6.84 | 5.63 | 6.92 |
| TCATATAGGTAAAGTTGAAAGTCGAACGATATGA | 0.231 | 0.886 | -0.186 | 0.68 | -0.123 | 2.11 | 1.9 | 3.23 | 3.72 | 3.52 |
| CATACAGGGTCAGCTAGGCCATAGTAGGGACGGC | 4.59 | 3.07 | -0.118 | 2.31 | 0.267 | 4.32 | 3.69 | 2.95 | 1.21 | 1.9 |
| CGTCCAAGGTCAATGCTAGGTCCGTGAAAGCATT | 6.89 | 4.45 | 0.519 | 3.53 | 0.496 | 4.84 | 3.19 | 3.97 | 0.655 | 2.86 |
| CGAACTAGGTCATACAGGACAGTGAATACATTGA | 3.71 | 2.61 | 0.562 | 1.97 | 0.184 | 4.67 | 7.62 | 6.24 | 3.84 | 5.74 |
| ATCTCTAGGTAAAGTTCAGTGCAAGATCGATAGA | 1.53 | 2.29 | 2.02 | 1.43 | 0.722 | 2.52 | 3.48 | 4.48 | 2.63 | 4.43 |
| ATCTCTAGGTAAAGATAGTTCATTGAATGCAAAT | 0.585 | 5.32 | 1.71 | 1.59 | 0.747 | 1.36 | 1.11 | 0.714 | 0.293 | 0.846 |
| GCTGCTAGGTCAACTGATGGTTAGCTAAAGCTCG | 4.53 | 2.96 | 0.0508 | 1.97 | 0.22 | 3.58 | 2.88 | 3.09 | 0.818 | 1.99 |
| ATCTCTAGGTAACCAATTTCAGTGAATGCCGAAC | 0.444 | 0.64 | 0.561 | 0.348 | 1.28 | 0.596 | 0.441 | 0.547 | 0.162 | 0.306 |
| CTCGAAAGGTCGTGCTCAGGTGTGTATACCAAAC | 5.43 | 3.78 | 0.295 | 3.62 | 0.401 | 4.72 | 2.43 | 3.56 | 1.06 | 2.46 |
| CCTAGCAGGCCAATCTGGGTCACTCAGGGCTTGA | 0.175 | 0.973 | -0.637 | 0.336 | -1.06 | 2.61 | 1.81 | 2.15 | -0.232 | 1.52 |
| AGAATGAGGTTATACGTAGATCAAGGAAGAAAGT | 2.5 | 2.22 | 0.0848 | 1.72 | 0.172 | 3.25 | 2.25 | 2.12 | 0.826 | 1.62 |

Source: the supplement of paper PMC6555819
